# From PubChem BioAssay
# KB-3-1 cytotox: qHTS assay for MDR1-selective chemotherapeutics: Primary screen using the parental adenocarcinoma cell KB-3-1; KB-3-1 viability, CellTiter-Glo ATP luminescence, 72 h; Potency, µM (titrated, usually from 46.1 µM), hits mostly cytotoxic; 400,000 compounds, 1.4% hits; AID 1347075, 2019; note: % is set by controls: 0 for no effect and ±100 for the full control effect; nearly all actives have a fitted effect of over 60% in size
#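 Cytotoxicity in the drug-sensitive parental line KB-3-1 was scored as loss of CellTiter-Glo luminescence following 72 h incubation with compound. Values come from curve fitting of normalized concentration-response data.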
# RORg inh: qHTS for inhibitors of ROR gamma transcriptional activity; Potency, µM (series often up to 53.6 µM), for the others: at the highest dose activity change, negative = inhibition, hits mostly inhibitors; Drosophila S2 Gal4-RORgamma UAS-luciferase reporter, 20 h; 310,000 compounds, 5.4% hits; Nuclear receptor ROR-gamma (Mus musculus), P51450; note: % is set by controls: 0 for no effect and ±100 for the full control effect; nearly all actives have a fitted effect of over 60% in size
# Target sequence (P51450 whole entry, looked up, the tested form may be a part): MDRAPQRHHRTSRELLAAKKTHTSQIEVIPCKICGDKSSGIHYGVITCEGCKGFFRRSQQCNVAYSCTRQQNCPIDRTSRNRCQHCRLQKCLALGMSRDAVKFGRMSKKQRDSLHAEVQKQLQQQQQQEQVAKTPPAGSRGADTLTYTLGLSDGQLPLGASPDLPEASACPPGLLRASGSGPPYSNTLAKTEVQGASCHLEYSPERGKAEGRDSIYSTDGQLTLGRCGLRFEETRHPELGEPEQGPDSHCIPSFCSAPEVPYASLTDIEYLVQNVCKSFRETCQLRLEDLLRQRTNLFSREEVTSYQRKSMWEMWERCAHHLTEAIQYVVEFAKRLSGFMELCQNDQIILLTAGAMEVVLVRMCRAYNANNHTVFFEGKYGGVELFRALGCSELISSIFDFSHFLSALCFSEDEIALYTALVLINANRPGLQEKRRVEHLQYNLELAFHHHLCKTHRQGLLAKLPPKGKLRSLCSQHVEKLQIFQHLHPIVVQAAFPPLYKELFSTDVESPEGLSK
#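 Luciferase reporter read in Schneider cells carrying Gal4-RORγ (mouse) and UAS-Photinus luciferase; cells given compound 1 h before 700 uM copper sulfate induction, then incubated 20 h at ambient temperature.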
# KB-V1 cytotox: qHTS assay for MDR1-selective chemotherapeutics: Primary screen using the drug-selected MDR subline cells KB-V1; KB-V1 MDR cells viability, CellTiter-Glo, 72 h; Potency, µM (doses to about 46.1 µM), actives largely listed as cytotoxic; 400,000 compounds, 3.4% hits; AID 1347076, 2019; note: % is set by controls: 0 for no effect and ±100 for the full control effect; nearly all actives have a fitted effect of over 60% in size
#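 Drug-selected KB-V1 cells, grown in DMEM lacking phenol red with 10% FBS, receive compound titrations; after three days at 37 degrees C, surviving cell ATP is quantified by CellTiter-Glo luminescence and responses normalized and curve-fitted.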
# SW480 rerep: A quantitative high throughput screen for small molecules that induce DNA re-replication in SW480 colon adenocarcinoma cells. SW480 DNA re-replication, Hoechst DNA content imaging, 48 h. Potency, µM (top dose mostly 46.1 µM), without a hit: at the top dose re-replication activation, most hits filed as activators. 340,000 compounds, 1.8% hits. AID 624297, 2012; note: % of control where 0% means no effect; nearly all actives have a fitted effect of over 55% in size
#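 Treated cells incubate 48 hr (37 C, 5% CO2), are stained 40 min with Hoechst, and nuclear fluorescence is enumerated; a rise in nuclei with high DNA signal marks re-replication.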
# VP16 counter: VP16 counterscreen qHTS for inhibitors of ROR gamma transcriptional activity | 310,000 compounds, 3.5% hits | Drosophila S2 Gal4-VP16 UAS-luciferase, luminescence, 20 h | Potency, µM (highest dose often 53.6 µM), for inactives: at the highest dose activity, negative = inhibition, hits mostly inhibitors;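 note: Gal4-VP16 expression switched on by copper sulfate through the metallothionein promoter; % is set by controls: 0 for no effect and ±100 for the full control effect; nearly all actives have a fitted effect of over 50% in size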
# MCF10A rereplic: A quantitative high throughput screen for small molecules that induce DNA re-replication in MCF 10a normal breast cells; MCF 10A DNA re-replication, Hoechst nuclear intensity, 48 h; Potency, µM (highest dose often 46.1 µM), for inactives: at the highest dose activity, positive = re-replication, most hits filed as activators; 350,000 compounds, 2.9% hits; AID 624296, 2012; note: % of control where 0% means no effect; nearly all actives have a fitted effect of over 50% in size
# The depositor's hits bear a star; i = inactive; ? = inconclusive; / = no result shown; ! = not confirmed by another sample; [ ] = another dose, or the depositor's remark. Compounds with a hit are over-represented: about 10% of the library has one in this group of screens. Calls come from the whole dose curve; as a rule, active = well fitted curve in the direction sought with a large enough effect; inconclusive = small, poorly fitted or top-dose-only effect, or another doubt; inactive = no such curve, though single readings can be large; an effect the other way counts as inactive or inconclusive. Potency is the fitted concentration of half-maximal effect.
SMILES,KB-3-1 cytotox,RORg inh,KB-V1 cytotox,SW480 rerep,VP16 counter,MCF10A rereplic
COC(=O)[C@@]12C[C@@H](CC(=O)NCC3CCCCC3)C(=O)N(Cc3cccc4ccccc34)C1=CCC(C)(C)C2,?,/,20.6µM*,/,/,/
CCCc1nnc(NC(=O)c2nc(S(=O)(=O)Cc3cccc(C)c3)ncc2Cl)s1,i,?,i,?,?,?
CC(C)n1c(Nc2ccccc2)nc2ccccc21,i,?,i,1.0%,-9.2%,10.5%
O=CN1CCN(C(=O)c2cc3cc(Cl)ccc3[nH]2)CC1,i,-9.3%[1.91 µM],i,5.17µM*,0.6%,?
CCOC(=O)N1CCN(C(=O)C(c2ccccc2)c2ccccc2)CC1,i,13.3%,4.11µM*,?,2.4%,?
Cn1c(NCCCO)nc2c(c1=O)C1(CCCCC1)Cc1ccccc1-2,i,?,i,0.2%,?,18.4µM*
CC(C)(C)c1ccc(S(=O)(=O)N2CCCCC2C(=O)NCc2ccccn2)cc1 (centres undefined),i,?,i,3.9%,2.51µM*,0.3%
CN1C(=O)c2ccccc2Sc2ccc(NC(=O)N3CCN(c4ccccc4F)CC3)cc21,i,/,i,/,/,/
Cc1ccc(NC(=O)/C=C/c2ccco2)nc1,0.164µM*,?,0.103µM*,?,-22.0%,?
CCCCSC1=N/C(=C/c2ccsc2)C(=O)N1c1ccccc1,i,?,16.4µM*,1.6%,?,?
Cn1c(=O)c(C(=O)NC2CCCCCC2)c(O)c2ccccc21,i,-6.9%,i,9.0%,11.6%,2.6%
COc1ccc(/C=C2\SC(=S)N(CC(=O)N(C)C3CCS(=O)(=O)C3)C2=O)cc1 (centres undefined),i,29.0%,i,?,9.2%,20.6µM*
CCOC(=O)NC(=S)Nc1cccc(NC(=S)NC(=O)OCC)c1,i,7.08µM*,i,-8.4%,?,-1.6%
CN(C)Cc1c(O)ccc2cc(-c3nc4ccccc4n3C)c(=O)oc12,i,12.8%,i,3.66µM*,-0.1%,5.8µM*
COC(=O)CS(=O)(=O)c1nnc([C@H](Cc2ccccc2)NC(=O)OC(C)(C)C)o1,?,?,?,?,?,13µM*
O=C(CN1C(=O)C2(SCC(=O)N2c2ccc(F)cc2)c2ccccc21)NC1CCCCC1 (centres undefined),i,/,?,/,/,/
Cc1cccc(/C=N/n2c(-c3ccco3)n[nH]c2=S)c1,i,?,i,0.1%,-20.0%,-7.2%
Cc1ccc(NC(=O)COC(=O)C2=NNC(=O)CC2)c(Br)c1,i,/,i,9.1%,/,?
CC(=O)N1CCC(N(Cc2ccco2)C(=O)Nc2cccc(C)c2)CC1,i,/,?,/,/,/
CC(=O)Nc1nc(-c2ccc3c(c2)CCN3C(=O)C2CC2)c(C)s1,?,13.2%,14.6µM*,?,5.8%,24.3%
COc1ccc(C(=O)Cn2c(C)nc([N+](=O)[O-])c2Br)cc1,?,-31.8%,i,4.6%,?,?
O=[N+]([O-])c1c(NCCCO)cc(Sc2nc3ccccc3s2)c2nonc12,i,15.5%,i,?,1.1%,?
N#CCCCS(=O)(=O)c1ccccc1,/,-13.9%,/,/,-2.5%,/
CCn1c(=O)c2c(n3c(=S)[nH]nc13)-c1ccccc1CC21CCCCC1,i,2.82µM*,i,-3.6%,-12.7%,3.0%
CCOC(=O)Nc1cccc(OCC(=O)Nc2ccccc2OC)c1,i,6.0%,20.6µM*,1.4%,-6.3%,28.4%
SMILES,KB-3-1 cytotox,RORg inh,KB-V1 cytotox,SW480 rerep,VP16 counter,MCF10A rereplic
OCCN1CCN(CCCN2c3ccccc3Sc3ccc(Cl)cc32)CC1,i,?,?,?,-23.5%,20.6µM*!
CC(C)(C)c1ccc(/C=N/NC(=O)c2ccccn2)cc1,i,10µM*,?,-5.3%,-23.8%,-1.5%
CCCCN(CCCC)S(=O)(=O)c1ccc(NS(=O)(=O)c2ccc(NC(C)=O)cc2)cc1,i,-12.9%,i,2.1%,7.3%,14.6µM*
CCn1c(=O)cc(SCC(=O)NCCc2ccc(OC)cc2OC)c2ccccc21,i,/,i,/,/,/
Cc1cccc(-c2noc(CCCC(=O)N3CCOCC3)n2)c1,i,14.1%,20.6µM*,-7.8%,14.0%,3.2%
COc1ccccc1CNC(=O)c1cccn1-c1nnc(N2CCCCC2)s1,i,/,i,/,/,/
C/C(CCN1CCCc2nc(C)c(C)cc21)=N\OC[C@@H](O)COCc1ccco1,/,10.9%[10 µM],/,/,4.4%[10 µM],/
COCCCNC(=O)COC(=O)c1ccc(-c2nc3ccccc3s2)s1,?,2.82µM*,i,0.6%,0.282µM*,1.6%
N=C(N)SCc1nc2ccccc2c(=O)n1-c1ccccc1Cl,i,42.7%,23.1µM*,-4.3%,-4.8%,?
CCOc1ccc(C(=O)N(Cc2cc(OC)c(OC)c(OC)c2)c2ccccn2)cc1,i,/,i,/,/,/
CCCCCc1c(C)nc(N2CCc3ccccc32)[nH]c1=O,?,?,3.26µM*,?,-10.9%,-3.9%
CCCNC(=O)OC[C@@H]1O[C@H](CCO/N=C2\c3cc(OC)ccc3O[C@H](c3cccc(OC)c3)[C@H]2O)C=C[C@@H]1Oc1ccc(OC)cc1,/,21.5%[10 µM],/,/,-5.8%[10 µM],/
Cc1ccccc1-c1noc(-c2ccc(NCc3ccco3)c([N+](=O)[O-])c2)n1,i,/,?,/,/,/
Cc1ccc(CNC(=O)CNS(=O)(=O)c2cccs2)cc1,i,/,i,/,/,/
Cc1onc(-c2ccccc2Cl)c1C(=O)N1CCN(C/C=C/c2ccccc2)CC1,i,?,14.6µM*,?,0.7%,?
Cc1ccc(C(=O)Nc2nccs2)cc1,i,?,?,0.3%,-8.2%,-7.2%
CCOC(=O)C1=NN(C(=O)c2ccc(OC)cc2)C(O)(c2ccc(Cl)cc2)C1 (centres undefined),i,10µM*,i,?,?,?
C=CCn1c(SCc2nc3ccccc3c(=O)[nH]2)nc2ccccc2c1=O,i,-5.0%,i,15.9%,7.7%,?
